# Compounds without any hit were thinned out: in the full panel of roughly 83,000, 20% have a hit.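 Assay: single dose, 48 h. Readout: percent growth (0 = no net growth; negative = cell death). Active: <10.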 Unmarked numbers belong to inactive results. Calls of active or inactive are those of the source.
# Assays:
# Assay in all cases: NCI-60 one-dose screen, 48 h (100 = growth as untreated, 0 = no growth, -100 = all killed)
# Details in all cases: 10 µM unless noted
# [1] = test system: DU-145 prostate
# [2] = test system: K-562 leukemia
# [3] = test system: MALME-3M melanoma
# [4] = test system: MDA-MB-231 breast
# [5] = test system: RXF 393 renal
# [6] = test system: SF-268 CNS
# [7] = test system: SF-295 CNS
# [8] = test system: SF-539 CNS
# [9] = test system: UACC-257 melanoma
# [10] = test system: M14 melanoma
# [11] = test system: HCT-15 colon
# [12] = test system: HT29 colon
# [13] = test system: SNB-75 CNS
# [14] = test system: SNB-19 CNS
# [15] = test system: U251 CNS
# [16] = test system: PC-3 prostate
# [17] = test system: SK-MEL-5 melanoma
# [18] = test system: UACC-62 melanoma
# [19] = test system: LOX IMVI melanoma
# [20] = test system: SK-MEL-28 melanoma
SMILES,growth [1],growth [2],growth [3],growth [4],growth [5],growth [6],growth [7],growth [8],growth [9],growth [10],growth [11],growth [12],growth [13],growth [14],growth [15],growth [16],growth [17],growth [18],growth [19],growth [20]
CCCCCCCCCCCCCCCCCC1=NCCN1CCNC(C)=O,69.7%,26.4%,98.9%,66.3%,99%,88.7%,108%,86.8%,108%,101%,74.6%,57.3%,83.5%,101%,79.1%,80.3%,102%,107%,-14.6% (active),98.1%
COc1cccc(CNC(=O)c2cccc(C3CC(=O)c4c(cc(OC)c(OC)c4OC)O3)c2)c1 (stereo not given),101%,10.7%,71.3%,76.8%,84.3%,78.7%,84.1%,35.4%,67.8%,41%,43.5%,68%,27.7%,51.2%,49.3%,20.8%,59.4%,24.3%,44.9%,65.7%
COc1ccc(C(=O)NCCNc2nccc(-c3c(-c4ccc(F)cc4)nc4sccn34)n2)cc1,59.1%,59.5%,76%,62.2%,72%,59.2%,61.6%,79.1%,89%,55.6%,36.6%,14.6%,50.9%,61.9%,55.4%,49.5%,38.1%,47.4%,43.3%,76.7%
CC(C)OC(=O)c1ccc2n1CCCc1cnc(Nc3ccccc3)nc1-2,87.2%,43.6%,55.4%,78%,91.2%,94.4%,76.1%,86.1%,82.8%,89.6%,43.7%,72.5%,98.6%,89%,76.4%,75.7%,61.1%,64.7%,78.7%,92.9%
O=C(/C=C/c1ccc(Br)cc1)c1ccccc1,95.6%,59.4%,104%,101%,98.7%,90.9%,96.7%,100%,84.3%,87.6%,72.5%,69.8%,101%,86.9%,69%,82%,95.3%,92.2%,59.6%,109%
Oc1ccc(Br)cc1/C=N/NC(=S)NC12CC3CC(CC(C3)C1)C2,9.26% (active),0.99% (active),17.6%,-4.61% (active),-15.6% (active),8.34% (active),17%,36.7%,26.1%,20.6%,9.35% (active),-16.7% (active),53.3%,45.3%,5.5% (active),-19% (active),28.6%,30.1%,-76% (active),51.2%
C#CCCCCCCC[C@@H]1OC(=O)[C@H]([C@@H](C)CC)NC(=O)[C@@H]([C@@H](C)CC)NC(=O)CC(=O)[C@@H]1C,106%,92.5%,94.7%,85.7%,101%,94.8%,98.6%,96.2%,121%,93.3%,97.3%,122%,80.9%,97.6%,105%,90.8%,102%,83%,92%,109%
O=C(O)c1ccc(Br)nc1,100%,100%,94.2%,100%,105%,95.4%,96.9%,97.7%,88.3%,101%,97.8%,96.1%,81.7%,95.3%,93.8%,97.3%,102%,95.8%,97.2%,104%
CCC(C)[C@H](NC(=O)Nc1cc(C(F)(F)F)cc(C(F)(F)F)c1)C(=O)N[C@@H](Cc1cn(C)cn1)C(=O)OC (stereo not given in full),-96.4% [100 µM] (active),-68.3% [100 µM] (active),-86.5% [100 µM] (active),-96.3% [100 µM] (active),-86.6% [100 µM] (active),-87.9% [100 µM] (active),-93.3% [100 µM] (active),-96% [100 µM] (active),-97.5% [100 µM] (active),-89.7% [100 µM] (active),-83.2% [100 µM] (active),-83.6% [100 µM] (active),-100% [100 µM] (active),-98.5% [100 µM] (active),-98% [100 µM] (active),-93.7% [100 µM] (active),-97.9% [100 µM] (active),-98.8% [100 µM] (active),-81.2% [100 µM] (active),-95.3% [100 µM] (active)
O=C(C(=O)N1CCOCC1)c1ccc(O[C@H]2O[C@H](CO)[C@@H](O)[C@H](O)[C@@H]2O)cc1,122%,106%,102%,98.4%,103%,123%,107%,99.2%,107%,98.8%,97.4%,93.4%,100%,109%,104%,88.8%,97.4%,97.1%,102%,117%
CCCCCCCCC/C(=N\NC(=O)c1ccncc1)c1ccc(O)c(O)c1O,27.8%,15.1%,35.4%,47.9%,19.2%,17.6%,16.3%,7.62% (active),8.98% (active),8.78% (active),34.9%,29%,37.1%,33.8%,12.1%,47%,-18.8% (active),-5.54% (active),22.9%,43.7%
CC(=O)NNC(=O)c1sc(NC(C)=O)nc1C,113%,61.4%,168%,100%,112%,93.2%,106%,97.8%,105%,115%,95.7%,87.3%,99.2%,92.4%,102%,90.8%,103%,91.9%,94.4%,95.9%
N#CC1=C(N2CCOCC2)NC2c3ccccc3Sc3ccccc3N2C1=N (stereo not given),98.4%,117%,103%,98.7%,90.7%,91.8%,116%,89.7%,108%,98.9%,104%,104%,94.1%,107%,98.7%,88.8%,90.3%,87.4%,94.2%,93.9%
O=C(NCCCl)Nc1nccnc1OCc1ccc(F)cc1,114%,99.4%,148%,87.6%,109%,99.2%,99.2%,109%,109%,95.3%,104%,102%,90.3%,94.9%,101%,96.5%,107%,93.7%,98.3%,109%
Oc1ccccc1/C=N/N=C/c1c(O)ccc2ccccc12,96.9%,78.5%,91.3%,69.9%,109%,92.5%,98.1%,96.9%,98.2%,80%,70.1%,100%,94.2%,99.4%,93.2%,83.8%,93.1%,84.4%,85.2%,101%
